Data on 14 compounds can be found in PubChem BioAssay (Tox21).

Test [1] can be described thus: Caspase-3/7 induction in CHO-K1 cells by small molecules, qHTS cell viability counter screen (AID 1346979). Note: potency is the fitted concentration of half-maximal effect; nearly all actives have a fitted effect of over 35% in size. An outline of the steps: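 CHO-K1 wt, 1,500 cells/well; 5hr pre-incubation 37C/5% CO2; compound pin transfer (DMSO); 16hr exposure; CellTiter-Fluor added, 1hr, fluorescence read.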
Background: qHTS replaces the single test concentration by a dilution series.

The nature of test [2]: Caspase-3/7 induction in CHO-K1 cells by small molecules, qHTS assay (AID 1346980). Note: nearly all actives have a fitted effect of over 15% in size. Note: potency is the fitted concentration of half-maximal effect. Summed up:
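Wild-type cells were seeded at 1,500 per well and settled 5 hr at 37 C, 5% CO2, then exposed to DMSO-dissolved compounds for 17 hr. Caspase-Glo 3/7 reagent was added, and luminescence was read after 30min at room temperature.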

In test [3] the target is Nuclear receptor subfamily 1 group I member 2 (Homo sapiens) (UniProt O75469). The test is described as follows: Human pregnane X receptor (PXR) small molecule agonists, qHTS assay (AID 1346982). For activation: % is set by controls: 0 for no effect and ±100 for the full control effect. Note: nearly all actives have a fitted effect of over 35% in size. Note: potency is the fitted concentration of half-maximal effect. Summed up:
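PXR-Luc HepG2 cells (CYP3A4 promoter-driven luciferase) were seeded in medium with 5% charcoal-stripped FBS, left 5 hr at 37 C, then exposed to compounds in DMSO for 24 hr. Luminescence was read after ONE-Glo addition.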

Test [4] deals with Nuclear receptor subfamily 1 group I member 2 (Rattus norvegicus) (UniProt Q9R1A7). As to the kind of experiment: Rat pregnane X receptor (rPXR) activation by small molecules, qHTS assay (AID 1346983). Note: % is set by controls: 0 for no effect and ±100 for the full control effect; nearly all actives have a fitted effect of over 20% in size. The following applies: rPXR luciferase reporter cells, One-Glo luminescence, 24 h; max activation: hits give high values. An outline of the steps: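 Cell-based rPXR luciferase reporter assay, 2,000 cells per well, rested 5hr at 37 C before compound addition in DMSO, then 24 hr at 37 C. One-Glo reagent was added and luminescence read after 30 min at room temperature.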

Test [5] deals with Nuclear receptor subfamily 1 group I member 2 (Homo sapiens) (UniProt O75469). The test is described as follows: CYP3A4 induction through human pregnane X receptor (PXR) by small molecules, qHTS assay (AID 1346984). For activation: % is set by controls: 0 for no effect and ±100 for the full control effect. Note: nearly all actives have a fitted effect of over 40% in size. Note: potency is the fitted concentration of half-maximal effect. An outline of the steps:
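DPX-2 cells (HepG2 co-transfected with PXR and CYP3A4 promoter-luciferase) treated with compounds 24 h at 37C; luciferin-IPA CYP3A4 substrate 3uM final added for 3 h, then One-Glo; luminescence read. qHTS format.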

Test [6] deals with Cytochrome P450 2D6 (Homo sapiens) (UniProt P10635). As to the kind of experiment: Cytochrome P450 Family 2 Subfamily D Member 6 (CYP2D6) small molecule antagonists: luciferase reporter qHTS assay (AID 1671196). Note: nearly all actives have a fitted effect of over 50% in size. Note: potency is the fitted concentration of half-maximal effect. An outline of the steps: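 CYP2D6 enzyme–substrate mix was held with compound for 10 min at room temperature, then NADPH regeneration solution was added and the reaction ran 1 h at room temperature. Luciferin product was detected by luminescence after 20 min with detection reagent.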
Background: Reporter assays use an easily measured gene product as a stand-in for the process of interest.

A short description of test [7]: Caspase-3/7 induction in HepG2 cells by small molecules, qHTS assay (AID 1346978). Note: nearly all actives have a fitted effect of over 15% in size. Note: potency is the fitted concentration of half-maximal effect. Summed up:
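Wild-type HepG2 cells (2,000/well) were settled 5 h at 37 C, 5% CO2, then exposed to compounds in DMSO for 17 h. Caspase-3/7 activity was read by luminescence 30 min after adding Caspase-Glo 3/7 reagent at room temperature.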

Test [8] is described as follows: Caspase-3/7 induction in HepG2 cells by small molecules, qHTS cell viability counter screen (AID 1346981). Note: nearly all actives have a fitted effect of over 30% in size. Note: potency is the fitted concentration of half-maximal effect. Summed up:
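Wild-type HepG2 cells (2,000/well) were allowed to settle for 5 hr at 37 C, 5% CO2, then dosed with compounds in DMSO by pin transfer. After 16 hr at 37 C, CellTiter-Fluor was added and fluorescence read 1 hr later.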

“And” between values parts separate entries of the source, which are not always exact repeats. Equal entries are not always repeated. Records with an inconclusive call do not appear. The source made the active and inactive calls. Calls come from the whole dose curve; as a rule, active = well fitted curve in the direction sought with a large enough effect in the repeat runs; inconclusive = weak or mixed curves; inactive = no such curve, though single readings can be large; an effect the other way counts as inactive or inconclusive.

Sequence of Nuclear receptor subfamily 1 group I member 2 (Homo sapiens) (O75469 whole entry, looked up): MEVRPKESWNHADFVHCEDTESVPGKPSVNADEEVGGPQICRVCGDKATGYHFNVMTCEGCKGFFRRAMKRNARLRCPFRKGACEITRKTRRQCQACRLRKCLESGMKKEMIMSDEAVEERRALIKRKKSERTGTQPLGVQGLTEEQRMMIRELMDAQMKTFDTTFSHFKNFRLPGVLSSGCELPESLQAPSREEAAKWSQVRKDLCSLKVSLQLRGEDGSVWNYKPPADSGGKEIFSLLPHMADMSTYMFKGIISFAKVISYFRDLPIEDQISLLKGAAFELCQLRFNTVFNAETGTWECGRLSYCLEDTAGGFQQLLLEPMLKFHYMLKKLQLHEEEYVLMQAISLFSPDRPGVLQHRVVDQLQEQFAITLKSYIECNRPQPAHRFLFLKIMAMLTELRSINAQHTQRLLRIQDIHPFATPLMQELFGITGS
Sequence of Cytochrome P450 2D6 (Homo sapiens) (P10635 whole entry, looked up): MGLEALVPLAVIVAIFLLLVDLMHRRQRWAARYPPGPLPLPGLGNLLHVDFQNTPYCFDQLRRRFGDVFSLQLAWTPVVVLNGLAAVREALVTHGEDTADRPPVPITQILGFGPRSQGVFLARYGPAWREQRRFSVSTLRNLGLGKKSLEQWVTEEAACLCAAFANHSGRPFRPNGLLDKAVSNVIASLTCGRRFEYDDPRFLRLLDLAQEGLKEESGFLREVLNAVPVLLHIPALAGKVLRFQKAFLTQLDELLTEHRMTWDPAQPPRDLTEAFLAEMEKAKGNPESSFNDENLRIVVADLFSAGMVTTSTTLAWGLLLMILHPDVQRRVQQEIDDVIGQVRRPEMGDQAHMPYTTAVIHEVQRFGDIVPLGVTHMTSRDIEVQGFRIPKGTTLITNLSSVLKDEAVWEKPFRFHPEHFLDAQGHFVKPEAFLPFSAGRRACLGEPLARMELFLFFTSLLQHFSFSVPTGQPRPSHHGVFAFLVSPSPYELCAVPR
Sequence of Nuclear receptor subfamily 1 group I member 2 (Rattus norvegicus) (Q9R1A7 whole entry, looked up): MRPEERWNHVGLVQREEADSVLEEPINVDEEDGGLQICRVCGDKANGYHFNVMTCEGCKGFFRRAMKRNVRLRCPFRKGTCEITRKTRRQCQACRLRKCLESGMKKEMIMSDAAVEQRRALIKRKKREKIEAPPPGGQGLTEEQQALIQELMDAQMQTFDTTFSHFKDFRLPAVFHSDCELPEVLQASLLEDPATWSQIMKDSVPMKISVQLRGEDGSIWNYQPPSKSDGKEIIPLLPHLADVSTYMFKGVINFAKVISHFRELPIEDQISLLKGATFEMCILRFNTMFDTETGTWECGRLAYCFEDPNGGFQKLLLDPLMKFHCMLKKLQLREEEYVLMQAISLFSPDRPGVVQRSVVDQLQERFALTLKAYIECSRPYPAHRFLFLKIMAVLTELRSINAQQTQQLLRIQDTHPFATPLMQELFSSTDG

For the compound `CSc1ccc2c(c1)C(N1CCN(C)CC1)Cc1ccccc1S2` (stereo unspecified), the Potency in test [1] is 29.8 µM (active); in test [5], 25.1 µM (active); in test [6] it was 1.74 µM (active). Also, the Potency entry in test [2] and in test [3] was “inactive” throughout. Also, in test [4], the max activation was -6.14% (inactive).
For `Nc1c2ccccc2nc2ccccc12`, the Potency in test [7] is 21.4 µM (active) and 11.9 µM (active); in test [2], 12 µM (active); in test [6] it was 700 nM (active) and 11 µM (active). Further, in test [8], the Potency entry was “inactive”.
With `CN1CCN(CCC(=O)N2c3ccccc3Sc3ccc(C(F)(F)F)cc32)CC1`, the Potency in test [1] was 23.7 µM (active); in test [8], 29.8 µM (active); in test [5] it was 14.1 µM (active); in test [6], 0.155 µM (active). The Potency entry in test [2] and in test [3] was “inactive” in each case. Besides, the max activation in test [4] was -0.926% (inactive).
`CC(C)n1nc(-c2cc3cc(O)ccc3[nH]2)c2c(N)ncnc21`: the Potency in test [7] was 29.8 µM (active); in test [1] it was 1.06 µM (active); in test [6], 30.9 µM (active).
Take `S=c1[nH]c2ccccc2s1`: in test [7], the Potency result is “inactive”. Moreover, the Potency in test [1] was 64.8 µM (active); in test [3], 30.6 µM (active); in test [6] it was 39.9 µM (active).
Consider `C/C(=C(/OCCOc1ccc(Cl)cc1)c1ccc(Cl)cc1Cl)n1ccnc1`, for which the Potency entry in test [7], in test [2] and in test [8] was “inactive” in each case. Besides, the Potency was 10.6 µM (active) in test [3] and 1.55 µM (active) in test [6].
Consider `C[C@@H](NCCCc1cccc(C(F)(F)F)c1)c1cccc2ccccc12`, for which the Potency entry in test [5] is “inactive”. Moreover, in test [6], the Potency was 0.0389 µM (active).
`Cc1[nH]cnc1C[C@H]1CCc2c(C)c3ccccc3n2C1=O`: the Potency is 47.4 µM (active) in test [1] and 4.37 µM (active) in test [6]. Besides, the Potency entry in test [2] was “inactive”.
Consider `CCCCCCCC[N+](CCCCCCCC)(CCCCCCCC)CCCCCCCC`, for which the Potency was 15.3 µM (active) in test [7]; 8.62 µM (active) in test [1]; 21.6 µM (active) in test [8]; 3.06 µM (active) in test [3]; 0.563 µM (active) in test [6].
Consider `Nc1ccc2c3c(cccc13)-c1ccccc1-2`, for which the Potency entry in test [2] and in test [6] was “inactive” each time.
As to `CCCCN1C(=O)[C@@H]([C@H](O)C2CCCCC2)NC(=O)C12CCN(Cc1ccc(Oc3ccc(C(=O)O)cc3)cc1)CC2`, the Potency in test [1] was 61.1 µM (active); in test [8], 30.6 µM (active). Also, the Potency result in test [2], in test [3] and in test [6] was “inactive” in each case.
As for `C/C=C1/C(=O)C[C@H]2[C@@H]3CCC4=CC(=O)CC[C@]4(C)[C@H]3CC[C@]12C`, the Potency in test [1] is 60.9 µM (active). Moreover, the Potency result in test [2] and in test [6] was “inactive” each time.
In the case of `CCCCN(CCCC)c1ccc(C(=O)c2ccccc2C(=O)O)c(O)c1`, the Potency in test [3] was 61.7 µM (active). In test [6], the Potency result was “inactive”.
As to `CCCCCCCCS(=O)C(C)Cc1ccc2c(c1)OCO2` (stereo unspecified), the Potency result in test [7] and in test [2] was “inactive” in each case. Further, the Potency was 69.9 µM (active) in test [8], 19.7 µM (active) in test [3] and 64.6 µM (active) in test [6].
